# GLA spleen mod: inhibits or activates alpha-galactosidase in human spleen homogenate; human spleen homogenate, 4MU-alpha-Gal fluorescence, 40 min; P06280; 240,000 compounds, 0.008% hits; Potency, µM (doses to about 80 µM), for the others: at the top dose activity change, negative = inhibition, most hits filed as inhibitors;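 also: potency is read from the fitted curve at half-maximal effect; 0% = enzyme with vehicle and -100% = no enzyme basal signal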
#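 Fluorogenic readout (Ex 365/Em 440 nm) of 4-methylumbelliferone released from 1 mM 4-MU-alpha-galactoside by spleen homogenate, 40 min at 37C, pH 5.0. Data normalized to no-enzyme and enzyme controls; Hill-equation AC50 from compound titrations.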
# HTT cytoprotect: Huntington cell model cytoprotection by ATP luminescence; PC12 HTT-Q103 induced, cytoprotection, ATP luminescence, 40 h; Potency, µM (titrated, usually from 56.4 µM), for the others: cytoprotection (ATP increase), hits mostly activators; 230,000 compounds, 0.14% hits; AID 1471; also: potency is read from the fitted curve at half-maximal effect; % of control where 0% means no effect; nearly all actives have a fitted effect of over 45% in size
#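 PC12 cells with ecdysone-inducible HTT exon 1 Q103-GFP, induced with 100 nM tebufenozide and co-treated with library compounds in a dose series (1536-well, 1500 cells/well). Cytoprotection read as ATP content by ATPlite luminescence.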
# HttQ103 aggreg: inhibitors of mutant huntingtin aggregate formation in PC12 cells; PC12 HttQ103-GFP aggregates, Acumen cytometry, 40 h; 220,000 compounds, 1.1% hits; Potency, µM (titrated, usually from 46.1 µM), without a hit: top-dose activity change, negative = inhibition, most hits filed as inhibitors; AID 1688; also: potency is read from the fitted curve at half-maximal effect; % is scaled to controls: 0 for no effect and ±100 for the full control effect; nearly all actives have a fitted effect of over 60% in size
#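 PC12/HTTQ103-GFP, ecdysone-inducible; teb 100 nM; cpd qHTS titration; GFP aggregates read on laser cytometer, Ex 488/Em 500-530 nm.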
# GLA inh pH 4.5: blocks human alpha-galactosidase A at pH 4.5; 230,000 tested, under 10 active; AID 1467; activity change, negative = inhibition, % at 105 µM; purified enzyme, 4-MU-alpha-Gal fluorescence, pH 4.5;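 also: 0% = full activity with enzyme and -100% = basal without enzyme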
# PKM2 act: increases activity of human pyruvate kinase M2; 260,000 compounds, 0.34% hits; P14618; Potency, µM (top dose mostly 57.5 µM), for inactives: at the top dose activation, actives largely listed as activators; AID 1631; purified PKM2, Kinase-Glo ATP luminescence, activation; response scale: 0% is enzyme alone, no compound; also: potency is read from the fitted curve at half-maximal effect; % is scaled to controls: 0 for no effect and ±100 for the full control effect; nearly all actives have a fitted effect of over 55% in size
# Target sequence (P14618 whole entry, looked up): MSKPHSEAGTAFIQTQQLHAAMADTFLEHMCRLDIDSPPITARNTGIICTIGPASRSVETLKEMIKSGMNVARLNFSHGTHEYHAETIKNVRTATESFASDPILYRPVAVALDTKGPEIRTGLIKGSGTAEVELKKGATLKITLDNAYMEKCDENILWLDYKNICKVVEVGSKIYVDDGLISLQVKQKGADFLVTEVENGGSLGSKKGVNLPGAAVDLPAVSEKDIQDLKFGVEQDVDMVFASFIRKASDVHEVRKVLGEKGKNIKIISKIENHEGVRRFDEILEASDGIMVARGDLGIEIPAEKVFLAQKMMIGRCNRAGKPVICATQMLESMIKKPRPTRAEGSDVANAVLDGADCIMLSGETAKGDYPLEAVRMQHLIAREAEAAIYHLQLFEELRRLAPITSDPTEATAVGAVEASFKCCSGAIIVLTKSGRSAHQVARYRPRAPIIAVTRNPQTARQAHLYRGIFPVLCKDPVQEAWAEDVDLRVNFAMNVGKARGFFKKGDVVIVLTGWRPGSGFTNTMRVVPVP
#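 Purified hPK-M2 (>95%) run at intermediate activity with 0.1 mM ADP and 0.5 mM PEP in 50 mM imidazole pH 7.2, KCl, MgCl2; 1 h room temperature. ATP formed read by Kinase-Glo luminescence; normalized to uninhibited and no-enzyme controls.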
# An asterisk follows results filed as active; ? = inconclusive; . = not tested or not shown; [ ] = remark or other dose. Most compounds without a hit are left out; they make up all but 1.2% or so of the library. Calls follow the shape of the dose curve; as a rule, active = well fitted curve in the direction sought with a large enough effect; inconclusive = small, poorly fitted or top-dose-only effect, or another doubt; inactive = no such curve, though single readings can be large; an effect the other way counts as inactive or inconclusive.
SMILES,GLA spleen mod,HTT cytoprotect,HttQ103 aggreg,GLA inh pH 4.5,PKM2 act
COc1ccc(N2CCN(C(=O)CSc3nnc(-c4cc5ccccc5cc4O)n3C)CC2)cc1,-1%,-20%,13µM*,4,-4%
N#Cc1cc2c(OCC(O)CN3CCN(C(c4ccccc4)c4ccccc4)CC3)cccc2[nH]1 (configuration not stated),12%,-138%,.,.,.
COC(=O)c1ccc(NC(=O)CN(C)S(=O)(=O)c2ccc(OC)c(C)c2)cc1,0%,4%[10 µM],1.3µM*,-28,-8%
c1ccc(-c2nc(N3CCN(c4ccccc4)CC3)nc(-n3ccnc3)n2)cc1,0%,-28%,14µM*,-16,0%
COc1ccc(S(=O)(=O)N2CCc3ccccc3C2)cc1OC,8%,-2%,-1%,-26,3%
COc1cc2c3nnc(-c4ccc(F)cc4)c-3cn(Cc3ccccc3F)c2cc1OC,1%,-121%,7.1µM*,-5,-9%
C=CCSc1nnc(NC(=O)CSc2nc(CCC)cc(=O)[nH]2)s1,6%,20%[10 µM],11µM*,3,-2%
CCC(=O)c1cc2c(C)cc(=O)oc2c(C)c1OC,-1%,-3%[10 µM],-33%,3,-2%
O=C(O)c1ccc(C(=O)O)c(C(=O)O)c1.[NH-][C@@H]1CCCC[C@@H]1[NH-].[Pt],.,-9%[10 µM],.,.,.
COc1ccc2cc1Oc1ccc(cc1)CC1c3c(cc4c(c3Oc3cc5c(cc3OC)CCN(C)C5C2)OCO4)CCN1C (configuration not stated),17%,-96%,-38%,-20,.
Cn1c2c(c(=O)n(C)c1=O)[C@@]1(C(=O)Nc3ccccc31)C(C#N)=C(N)O2,4%,3%[10 µM],13µM*,5,12%
CCN1C(=O)N/C(=C/c2ccc(C)o2)C1=O,7%,-23%[10 µM],?,3,?
NCCC[C@@H](CC(=O)N[C@@H]1CCCC[C@H]1C(=O)N[C@H](CC(=O)N[C@@H](CCC(=O)O)CC(=O)O)Cc1c[nH]c2ccccc12)NC(=O)C[C@H](CO)NC(=O)[C@@H]1CNCC[C@H]1N,7%,8%[1.9 µM],.,-2,.
CCCNc1nc2c(c(=O)n(C)c(=O)n2C)n1Cc1ccc(F)cc1,-6%,-3%[10 µM],?,5,2%
O=C(NCc1ccco1)/C(=C\c1cccs1)NC(=O)c1ccco1,5%,.,22%,5,28µM*
Cc1cc(O)c(C(C)C)cc1NS(=O)(=O)c1ccccc1,-3%,5%[0.074 µM],5µM*,-2,6%
COc1ccc(-c2nc3c(c4c2C[C@H](c2ccccc2)OC4)CN(S(=O)(=O)c2ccc(Cl)c4nonc24)CC3)c(C)c1,0%[17.5 µM],-5%[10 µM],.,9,-1%[11.5 µM]
COc1ccc2c(c1)c1ncn(Cc3ccc(F)cc3)c(=O)c1n2C,6%,7%[10 µM],0%[9.22 µM],-4,2%
NC(=O)C1CCN(CCC(=O)Nc2ccc(Br)cc2)CC1,2%,0.11µM*,.,3,-5%
Cn1cnc([N+](=O)[O-])c1Sc1nc(N)nc2c1ncn2[C@H]1C[C@H](O)[C@@H](CO)O1,.,-17%[10 µM],.,.,.
COC1=C(Nc2ccc(OC)cc2)C(=O)c2ccccc2C1=O,4%,-15%[10 µM],13µM*,-14,-24%
O=C(c1ccc(Cl)c(Cl)c1)N1CCC(O)(CN2CCOCC2)CC1,3%,-16%,7%,4,-1%
CC12CC[C@@H]3c4ccc(OP(=O)(O)O)cc4CCC3C1CCC2=O (some centres not stated),.,6%[10 µM],.,.,.
COC(=O)C1(C(=O)OC)CC2=C[C@H](CC2=O)Cc2ccccc2[C@@H]1C[N+](=O)[O-],5%,-40%,.,1,.
O=S(=O)(c1ccc(Cl)cc1)N1CCN(Cc2ccc(O)c3ncccc23)CC1,3%,.,5µM*,-11,3%
SMILES,GLA spleen mod,HTT cytoprotect,HttQ103 aggreg,GLA inh pH 4.5,PKM2 act
CCn1c(=O)c2c(cnn2C)c2ccccc21,1%,0%,8.9µM*,3,-1%
O=C(N/N=C/c1cc(Br)ccc1O)c1ccncc1,-15%,-16%[10 µM],-45%[9.22 µM],-3,-2%
CN1C(=O)CSc2ccc(NC(=O)N3CCN(c4ccccn4)CC3)cc21,6%,-7%[10 µM],?,1,-12%
O=C(NNc1nc2ccc(Cl)cc2s1)c1cc(-c2cccs2)nc2ccccc12,3%,.,14µM*,-3,-3%
CC1(C)CCC(=O)N[C@H]1CC(=O)C[C@H]1NC(=O)CCC1(C)C,.,-2%[10 µM],.,.,.
Cc1nc(NC2CCCCC2)c2nc(-c3ccccc3)n(C(C)CN(C)C)c2n1 (configuration not stated),0%,-37%,.,-4,7%
O=C(Nc1ccccc1)Nc1ccc2nnsc2c1,-5%,0%[10 µM],4%[9.22 µM],-20,-2%
COc1ccccc1C(=O)NC(=Nc1nc2ccccc2o1)NC(=O)c1ccccc1OC,8%,-18%[10 µM],10µM*,1,-3%
CC(C)[C@@H](CC(=O)N[C@@H]1CCCC[C@H]1C(=O)N[C@H](CC(=O)N[C@@H](CCC(=O)O)CC(=O)O)Cc1ccccc1)NC(=O)C[C@H](Cc1c[nH]c2ccccc12)NC(=O)[C@@H]1CCCC[C@H]1N,-1%,?,.,0,.
Cc1cc(C=O)c(C)n1-c1ccc(Oc2ccc([N+](=O)[O-])cn2)cc1,6%,.,22µM*,0,3%
CC(Oc1ccc(Br)cc1)c1nc2c3ccccc3nc(=S)n2[nH]1 (configuration not stated),4%,-70%,8.9µM*,12,?
Clc1ccc(Cl)c(Cl)c1Cl,9%,-4%,.,.,.
CCN(CC)S(=O)(=O)c1ccc(Oc2ccc(S(=O)(=O)N(CC)CC)cc2)cc1,4%,-19%,2.8µM*,3,1%
CCOc1cc2[nH]c(=S)n(CCCOC)c(=O)c2cc1OCC,-16%,?,4µM*,1,19%
CCc1c(C)c2cc(Cl)c(O)c(CN(C)C)c2oc1=O,?,-8%[0.074 µM],3.2µM*,?,8%
CS(=O)(=O)N1CCN(C(=O)c2ccc3c(c2)OCCO3)CC1,.,.,.,.,9%
Cc1cc(C)c(S(=O)(=O)NCc2ccncc2)c(C)c1,8%,35%,6.3µM*,7,1%
CCOc1ccc(N=C2NC(=O)S/C2=C\c2ccc(N(C)C)cc2)cc1,3%,-88%,22µM*,-7,-7%
Fc1ccccc1CCNc1c2c(nc3ncnn13)CCCC2,0%,28%[10 µM],12%[9.22 µM],-21,-5%
CCOc1ccccc1-c1nnc2n1N=C(c1c(OC)cccc1OC)CS2,-10%,.,.,.,.
Cc1ccccc1Nc1nnc(SCc2cc([N+](=O)[O-])cc3c2OCOC3)s1,1%,-28%,18µM*,-6,-8%
CN1CCN(c2ncc3ncc(=O)n(-c4ccccc4)c3n2)CC1,-18%,-57%,.,.,.
CCN1C(=C2C(=O)c3ccccc3C2=O)C=Cc2ccccc21,-3%,-12%,-19%[9.22 µM],-4,22%
O=C(O)CCCCCN1C(=O)/C(=C\c2ccc(-c3ccc(Cl)cc3)o2)SC1=S,8%,-17%[10 µM],30%[9.22 µM],-7,32µM*
CCCCCCCCCCn1c2c(c(=N)c3c1CCC3)CCC2,-4%,-108%,1µM*,-4,-1%
COC(=O)C/C=C\[C@@H](C)[C@@H](/C=N\O[C@@H](C)c1cc(-c2c(C)cc(C)cc2C)no1)OC,-4%[17.5 µM],-2%[10 µM],.,.,.

# Bioassay records from PubChem.
